Data as given in PubChem BioAssay (NCI).
About 79,000 compounds went through this panel and 15% of them were active in at least one assay; those are over-represented in the sample as a whole. Calls of active or inactive are those of the source. No stated cut-off is given here; in the data, active means growth inhibition above about 70%; inactive means the rest.

Tests used:
[1] = NCI Yeast Anticancer Drug Screen. Data for the rad50 strain (AID 155);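 further: 0% = growth of vehicle-only cultures of the same strain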; conditions: S. cerevisiae rad50 strain growth inhibition; at 50.0 µM; hits give high values
Summary of the method: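 Readout: growth inhibition relative to vehicle-treated cultures. Compound exposure was carried out in a genetically defined yeast strain deficient in DNA damage repair.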

[2] = NCI Yeast Anticancer Drug Screen. Data for the mec2-1 strain (AID 157); conditions: S. cerevisiae mec2-1 strain, at 50.0 µM, hits give high values
Summary of the method: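 Each compound was tested on mec2-1 yeast, a strain altered in DNA damage repair or cell cycle control. Growth inhibition is reported relative to vehicle.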

[3] = NCI Yeast Anticancer Drug Screen. Data for the sgs1 mgt1 strain (AID 161);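 further: 0% = growth of cultures given vehicle only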; conditions: S. cerevisiae sgs1 mgt1 strain, at 50.0 µM, hits give high values
Summary of the method: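 Mutant yeast exposed to compound; growth scored against vehicle-only wells.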

[4] = NCI Yeast Anticancer Drug Screen. Data for the cln2 rad14 strain (AID 165);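 further: 0% = growth equal to vehicle treated cultures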; conditions: S. cerevisiae cln2 rad14 strain, at 50.0 µM, hits give high values
Summary of the method: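 Test compounds were added to cln2 rad14 yeast cultures; inhibition of growth was then determined by comparison with vehicle treatment.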

[5] = NCI Yeast Anticancer Drug Screen. Data for the bub3 strain (AID 167); conditions: S. cerevisiae bub3 mutant strain, at 50.0 µM, hits give high values
Summary of the method: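 Readout: yeast growth inhibition, expressed relative to vehicle-only wells. The test organism is a mutant strain from a panel with lesions in DNA repair or checkpoint genes.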

[6] = NCI Yeast Anticancer Drug Screen. Data for the mlh1 rad18 strain (AID 175); conditions: S. cerevisiae mlh1 rad18 strain growth inhibition; at 50.0 µM; hits give high values
Summary of the method: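 Inhibition values reflect reduced growth of mutant yeast versus vehicle-treated controls following compound exposure; the mutations affect DNA damage repair.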

Measured: growth inhibition

CCCCOc1ccc(Nc2c(C(=O)OCC)cnc3cc4c(cc23)OCO4)cc1
inactive: [1] -3.3% | [2] -9% | [3] -0.25% | [4] 8.2% | [5] -3.45% | [6] -9.4%

Cc1csnn1
inactive: [1] -12.7% | [2] -17.9% | [3] 8.5% | [4] -1.4% | [5] -1.6% | [6] -21.6%

COc1ccc(C(C)=O)c(C)c1OC
inactive: [1] 22.6% | [2] 3.65% | [3] 19.6% | [4] 10.4% | [5] -22.2% | [6] 15.2%

CCCCCCCCCCCCn1[nH]c(C)c(C(=S)SCCCCCCCC)c1=O
inactive: [1] -7.2% | [2] 1.05% | [3] -0.9% | [4] 1.45% | [5] 3% | [6] 7.3%

O=C(O)c1ccc([N+](=O)[O-])cc1OCc1ccccc1
inactive: [1] 13.4% | [2] -5.1% | [3] 12.9% | [4] -39% | [5] -3.4% | [6] 3.95%

CN(N)C(=O)NCCCl
inactive: [1] -9.1% | [2] -4.6% | [3] 8.25% | [4] 13.4% | [5] -28% | [6] -1.8%

CNCC(O)(C(=O)O)C(=O)O
inactive: [1] -12.6% | [2] -45.9% | [3] -32.9% | [4] 6.05% | [5] -29.1% | [6] -7.95%

Cc1cc2nc(N3CCCCC3)n(C3OC(CO)C(O)C3O)c2cc1C (configuration not stated)
inactive: [1] 11% | [2] 10.2% | [3] -0.45% | [4] 10.7% | [5] -8.75% | [6] 13.8%

CS(=O)(=O)c1cc(=O)[nH]c(=O)[nH]1
inactive: [1] 0.55% | [2] 1.45% | [3] 18.2% | [4] 25.6% | [5] -0.9% | [6] 7.45%

COC(=O)CC(c1ccc2c(c1)OCO2)N1CCCCC1 (configuration not stated)
inactive: [1] 7.35% | [2] -12.9% | [3] -11.7% | [4] -22.9% | [5] -1% | [6] 11.2%

COc1ccc(C2=C(c3ccccc3)C(=O)C(c3ccccc3)=C2c2ccccc2)cc1
inactive: [1] -12.9% | [2] -12.9% | [3] -8.7% | [4] 13.2% | [5] -1.7% | [6] -6.05%

NC1CCC2(O)c3ccccc3C2C1 (configuration not stated)
inactive: [1] -0.95% | [2] 0.05% | [3] 22.2% | [4] 18.9% | [5] 5.7% | [6] 7.35%

CCCCCCCCCCCCCCOc1ccc(OCCCCCCCCC)cc1
inactive: [1] 38.4% | [2] -14.9% | [3] 24.1% | [4] -13.8% | [5] 3.4% | [6] -13.9%

Cc1c2ccccc2nc(CSCCO)[n+]1[O-]
inactive: [1] -10.8% | [2] -22.1% | [3] -7.95% | [4] -2.1% | [5] 5.5% | [6] -16.2%

F[Si](c1ccccc1)(c1ccccc1)c1cccc2ccccc12
active: [1] 98.7% | [2] 98.6% | [3] 99.2% | [4] 98.8% | [5] 98.5% | [6] 98.8%

COc1ccc2c(c1)C(=O)OCCC2
inactive: [1] 25.4% | [2] 17.5% | [3] -26.6% | [4] 10.3% | [5] -36.4% | [6] -9.95%

Nc1nc(Cl)nc(Cl)n1
inactive: [1] -53.7% | [2] -59.5% | [3] -33% | [4] 3.75% | [5] -52.4% | [6] -12.2%

CSC1=NC=C(C#N)C2=NC(c3ccccc3)NN12 (configuration not stated)
inactive: [1] -0.3% | [2] -5.55% | [3] -6.6% | [4] -14.2% | [5] 2.8% | [6] 7%

Cc1cccc(CNc2ncnc3[nH]ncc23)c1
inactive: [1] -15% | [2] -30.8% | [3] -24.8% | [4] -12.6% | [5] -36.1% | [6] 3.15%

CN(C)C1=NC(c2ccccc2)(c2ccccc2)C(=O)N1
inactive: [1] -17.4% | [2] -8.15% | [3] -3.15% | [4] -40.5% | [5] -6.35% | [6] -23.4%

S=C(S)NCCCn1ccnc1
inactive: [1] -11.8% | [2] 23.8% | [3] -14.8% | [4] -15.9% | [5] -30.7% | [6] -0.8%

CC(=O)NC(Cc1cc(I)c(OC(C)=O)c(I)c1)C(=O)O (configuration not stated)
inactive: [1] -4.85% | [2] -16.8% | [3] 3.45% | [4] 6% | [5] 12.4% | [6] -0.6%

CN1CCN(CCCBr)CC1
inactive: [1] -8.85% | [2] -5.3% | [3] -24.9% | [4] -31.8% | [5] -31.9% | [6] -4.3%

CCCCC(C)NC=O (configuration not stated)
inactive: [1] 31.4% | [2] 13% | [3] 3.9% | [4] 9% | [5] 14.4% | [6] 24.6%

C=CC(O)CCCC (configuration not stated)
inactive: [1] 8.35% | [2] -32.6% | [3] 0.6% | [4] 6.25% | [5] -17.1% | [6] 18.1%

COC(=O)/C(=N\NC(C)(C)C)C(C(=O)OC)C(=O)C(=O)Nc1cc(Cl)ccc1Cl (configuration not stated)
inactive: [1] 6.7% | [2] -0.25% | [3] -1.65% | [4] 1% | [5] -24.6% | [6] 8.55%

COc1ccccc1NC(=O)N(Cc1ccccc1)C(C)(C)C
inactive: [1] 12.2% | [2] 9.35% | [3] 30.4% | [4] -10.2% | [5] 19.3% | [6] 33.2%

CCOC(=O)CNC(=O)C(CSSCC(NC(=O)OCc1ccccc1)C(=O)OC)NC(=O)C(NC(=O)OCc1ccccc1)C(C)C (configuration not stated)
inactive: [1] 7.65% | [2] 21.3% | [3] 14.5% | [4] -1.65% | [5] -11.7% | [6] 56.6%

O=C1c2ccccc2CCC12OC2c1ccncc1 (configuration not stated)
inactive: [1] 12.1% | [2] 27.1% | [3] 25% | [4] 6.75% | [5] 39.4% | [6] 29.6%

COc1cc([C@@H]2c3cc4c(cc3[C@@H](Nc3ccc(NC(=O)c5cc(NC(=O)c6cc([N+](=O)[O-])cn6C)cn5C)cc3)[C@H]3COC(=O)[C@H]23)OCO4)cc(OC)c1O
inactive: [1] 34% | [2] 31.6% | [3] 34% | [4] 9.2% | [5] 16.4% | [6] 6.45%

CCSC1OC(C(O)CO)C(O)C1NC(=O)C(F)(F)F (configuration not stated)
inactive: [1] 5.65% | [2] 6.05% | [3] 1.5% | [4] 1.1% | [5] 32% | [6] 12.8%

OCC(O)C(OC1OC(CO)C(O)C(O)C1O)C(O)c1cnn(-c2ccccc2)n1 (configuration not stated)
inactive: [1] -0.05% | [2] 8.6% | [3] -24.3% | [4] -14.7% | [5] -1.5% | [6] 15.2%

CCCSc1nc2c(=O)n(C)c(=O)[nH]c2n1C
inactive: [1] -10.2% | [2] -1.8% | [3] -6.95% | [4] -36.3% | [5] -12.2% | [6] -3.55%

Ic1ccccn1
inactive: [1] 15.3% | [2] -11.3% | [3] -9.05% | [4] -29.8% | [5] -8.15% | [6] -1.2%

O/N=C/c1nc2ccccc2s1
inactive: [1] 10.2% | [2] 22.8% | [3] -3.65% | [4] -55.6% | [5] -17.6% | [6] 23.8%

Cc1cc(=O)[nH]c(NN2C(Cl)C(=O)C2c2c(O)ccc3ccccc23)n1 (configuration not stated)
inactive: [1] -8.2% | [2] -10.6% | [3] -0.75% | [4] 13.3% | [5] 0.7% | [6] -32.8%

O=C(Cn1nnc(N2CCCCC2)n1)N/N=C/c1ccccc1O
inactive: [1] -29.7% | [2] -42% | [3] -9% | [4] -10.8% | [5] -9.05% | [6] -29.3%

COc1ccc(Nc2nc(C#N)c(N)s2)cc1
inactive: [1] 3.75% | [2] -12.6% | [3] -0.15% | [4] -0.2% | [5] -27% | [6] -9.5%

CCSc1nc(Cl)nc2c1cnn2C
inactive: [1] 7.95% | [2] -2.15% | [3] 8.05% | [4] 4.1% | [5] 24.9% | [6] 5.4%

N/C(=N\OC(=O)Nc1cccc(Cl)c1)C(Cl)(Cl)Cl
active: [1] 96.8% | [2] 99.5% | [3] 99.5% | [4] 96.3% | [5] 99.2% | [6] 99%

CCN(CC)C(=O)c1ccc(C(C)C)cc1
inactive: [1] 20.4% | [2] 14.8% | [3] 27.9% | [4] 6.6% | [5] 18.3% | [6] 25.8%

N#C/C(=C\c1ccccn1)c1nc(-c2ccc(Cl)cc2)cs1
inactive: [1] -9.6% | [2] -27.9% | [3] -12.7% | [4] -0.1% | [5] 0.5% | [6] -14.6%
